Compound activity: PubChem, Sanford-Burnham Center for Chemical Genomics
An excerpt weighted towards active compounds, which were near 3% of everything screened.
TRAIL sens C8: sensitizes caspase-8 expressing cells to TRAIL; hit rate 1% among 360,000; NB7+C8 cells + TRAIL, ATPlite viability luminescence; inhibition (viability loss, TRAIL sensitization), % at 10 µM;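 active = compounds causing at least 50% loss of cell viability in the single-dose screen, relative to plate controls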
SENP6 inh: SENP6 protease inhibition; hit rate 1.8% among 330,000; inhibition, % at 10 µM; Q9GZR1; Recombinant SENP6 catalytic domain, aminoluciferin luminescence;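 active = inhibition above about 50% at the single tested dose, limit read from the data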
SENP8 block-1: blocks human SENP8 cleavage of Nedd8 substrate. Q96LD8. recombinant SENP8, Nedd8 substrate fluorescence. inhibition, % at 20 µM. hit rate 0.64% among 360,000; in the data active = inhibition mostly above about 40%, no sharp cut-off; inactive = mostly below about 27%
Target sequence (Q96LD8 whole entry, looked up): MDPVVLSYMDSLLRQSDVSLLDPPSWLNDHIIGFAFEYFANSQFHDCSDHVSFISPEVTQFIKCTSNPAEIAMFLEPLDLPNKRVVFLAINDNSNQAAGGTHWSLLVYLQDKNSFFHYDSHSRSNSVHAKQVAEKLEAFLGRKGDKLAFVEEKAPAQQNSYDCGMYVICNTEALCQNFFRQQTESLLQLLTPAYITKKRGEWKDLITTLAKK
PPC-1+TRAIL kill: kills PPC-1 cancer cells in the presence of TRAIL | hit rate 0.41% among 220,000 | cell killing (% activity), % at 4 µM or 5 µM | PPC-1 cells + TRAIL, ATPLite viability luminescence | AID 1443;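 active = cell killing above 50% in the first pass at 4 µM, then a duplicate retest at 5 µM averaging 50% or more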
SENP8 block-2: SENP8 protease inhibition; inhibition, % at 10 µM; purified SENP8, Z-RLRGG-aminoluciferin cleavage, luminescence; Q96LD8; hit rate 1.2% among 330,000; in the data active = inhibition above about 50%
SENP7 block: inhibitors of human SENP7 protease; recombinant SENP7, Z-RLRGG-aminoluciferin luminescence, 40 min; inhibition, % at 5 µM; hit rate 1.5% among 330,000;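 active = inhibition above about 50% at the single test dose, limit read from the data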
Target sequence (Q9BQF6 706-1050 limits assumed): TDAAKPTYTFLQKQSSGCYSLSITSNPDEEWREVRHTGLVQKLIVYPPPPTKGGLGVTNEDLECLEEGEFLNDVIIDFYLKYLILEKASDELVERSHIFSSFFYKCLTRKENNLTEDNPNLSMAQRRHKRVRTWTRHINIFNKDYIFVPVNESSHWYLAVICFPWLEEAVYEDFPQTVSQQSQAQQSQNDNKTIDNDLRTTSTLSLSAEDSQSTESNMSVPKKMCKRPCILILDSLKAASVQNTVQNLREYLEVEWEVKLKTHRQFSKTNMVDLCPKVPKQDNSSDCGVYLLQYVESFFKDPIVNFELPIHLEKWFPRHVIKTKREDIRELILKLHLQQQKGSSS
A number is an active result; i = inactive; nt = not tested or not shown; ! = not active in a repeat.

SMILES | TRAIL sens C8 | SENP6 inh | SENP8 block-1 | PPC-1+TRAIL kill | SENP8 block-2 | SENP7 block
O=C(N=Nc1c(O)[nH]c2ccc(Br)cc12)c1cc(-c2cccs2)nc2ccccc12 | 86.8 | nt | i | i | nt | nt
CC(=O)Nc1ccc(S(=O)(=O)NCC2CCC(C(=O)NCCCN(C)Cc3ccccc3)CC2)cc1 (configuration not stated) | i | i | i | nt | i | i
O=c1c(-c2ccc(Br)cc2)coc2c(CN3CCOCC3)c(O)ccc12 | i | i | i | i | i | i
COc1ccc(/C=N/Nc2cc(C)nc(-n3nc(C)cc3C)n2)c(OC)c1 | 54.5 | i | i | i | i | i
Cc1ccc(CSc2nnc(SCC(=O)N/N=C/c3ccc(C(=O)O)cc3)s2)cc1 | i | 92 | i | i | 72 | 55
O=C(O)CSc1cc(NS(=O)(=O)c2ccc(Cl)cc2)c2ccccc2c1O | i | nt | i | nt | nt | nt
COC(=O)c1sccc1NC(=O)/C=C/c1ccc(Cl)cc1 | i | 74 | i | i | 58 | 95
CCc1ccc(S(=O)(=O)/N=C2\C=C(Nc3ccc(O)cc3)C(=O)c3ccccc32)cc1 | 97 | 89 | 101 | nt | 91 | 67
Cc1ccc(S(=O)(=O)NC2=C(N3CCN(c4ccccc4F)CC3)C(=O)c3ccccc3C2=O)cc1 | i | i | 45.6! | i | i | i
CCOc1ccc(-n2c(SCC(N)=O)nc3c([nH]c4ccccc43)c2=O)cc1 | 51.2 | i | i | i | i | i
O=C(Nc1ccccc1-c1ccccc1)c1ccc(Cl)c([N+](=O)[O-])c1 | i | i | i | 94 | i | i
CC(=O)N1CCc2c(sc(NC(=O)c3ccc(S(=O)(=O)N(C)CC4CCCO4)cc3)c2C(N)=O)C1 (configuration not stated) | i | nt | i | nt | nt | nt
O=Nc1c(O)c2ccccc2c2ccccc12 | 91.9 | nt | i | nt | nt | nt
COc1ccccc1OC(=O)CCN1c2ccccc2Sc2ccccc21 | i | i | i | i | i | i
CCN(c1ccccc1)S(=O)(=O)c1ccc(NC(=O)c2nc(S(C)(=O)=O)ncc2Cl)cc1 | 91 | i | i | nt | i | i
O=C1C=CC(=O)c2c(O)c(N3CCN(CCOCCO)CC3)c(Br)c(O)c21 | 89.7 | nt | i | nt | nt | nt
Cc1ccc(C(=O)/C=C/C(=O)c2ccc(C)cc2)cc1 | i | i | i | i | i | i
COc1ccc(/C=C2/CCC(CN3CCOCC3)C2=O)cc1 (configuration not stated) | 80 | nt | i | nt | nt | nt
CC1(C(=O)N/N=C/c2c(F)c(F)c(F)c(F)c2F)CC1(Cl)Cl (configuration not stated) | 77 | i | i | nt | i | i
CCN(CC)c1ccc(/C=C(\C#N)C(=O)c2ccc(Br)cc2)cc1 | i | nt | 50 | i | nt | nt
Cc1cc(C)n2[nH]c(=O)c(N=Nc3ccccc3)c2n1 | i | i | i | i | i | i
CCCC(=O)OCCNc1cc(Sc2nccn2C)c2nonc2c1[N+](=O)[O-] | 57.1 | nt | i | i | nt | nt
Cc1ccc(-c2nc3sc4c(c3c(=O)n2N)CC(C)(C)OC4)cc1 | i | i | i | i | i | i
CCN(Cc1ccncc1)Cc1nc(CC2CC2)no1 | i | i | i | i | i | i
CCOc1cccc(NC(=O)c2cccc(F)c2)c1 | i | i | i | i | i | i
SMILES | TRAIL sens C8 | SENP6 inh | SENP8 block-1 | PPC-1+TRAIL kill | SENP8 block-2 | SENP7 block
Cc1cccc(N2CCN(C(=S)Nc3ccc4nc(N5CCN(C)CC5)cc(C)c4c3)CC2)c1C | 93 | nt | i | nt | nt | nt
O=C(C1CCCO1)N1CCN(C(=S)Nc2ccccc2F)CC1 (configuration not stated) | i | i | i | i | i | i
O=C1c2ccccc2-c2onc3c(N4CCN(CCO)CC4)cc(N4CCN(C(=O)c5ccco5)CC4)c1c23 | i | i | 75 | nt | i | i
CCc1ccc2nc(N(CCCN(C)C)C(=O)c3ccc(C(=O)c4ccccc4)cc3)sc2c1 | 62.3 | i | i | nt | i | i
Cc1ccc(-c2nnc(Oc3ccc(NC(=O)c4ccccc4)cc3)c3ccccc23)cc1 | i | i | i | i | i | i
Nc1nc2c(F)c(F)c(F)cc2s1 | i | i | i | i | i | i
c1ccc2oc(-c3csc(N4CCOCC4)n3)cc2c1 | 53 | i | i | i | i | i
COc1ccc(NC(=O)C2c3ccccc3OCC(=O)N2CCc2ccccc2)cc1 (configuration not stated) | i | nt | i | nt | nt | nt
Cc1nnc(NC(=O)c2nc(S(=O)(=O)Cc3ccccc3)ncc2Cl)s1 | 83 | i | i | nt | i | i
CCc1cc(=O)[nH]c(-n2[nH]c(-c3ccccc3)cc2=O)n1 | i | i | i | i | i | i
CC(NS(=O)(=O)c1ccc(OCC(=O)NCc2ccccn2)cc1)c1ccccc1 (configuration not stated) | i | i | i | nt | i | i
O=C(Nc1ccc(Cl)cc1)/C(=C/c1cccc(O)c1)c1nc2ccccc2s1 | 88.0 | i | i | i | i | i
COc1ccc(Br)cc1CNc1ccc(O)cc1 | i | i | 61 | i | i | 58
CC(C)(C)OC(=O)NCc1ccc(CNC(=O)c2[nH]cnc2C(=O)Nc2ccccc2F)cc1 | 56.1 | nt | i | nt | nt | nt
Cc1cccc(NS(=O)(=O)c2cccc(C(=O)N3CCCC(C(F)(F)F)C3)c2)c1 (configuration not stated) | i | i | i | nt | i | i
O=c1[nH]c(=S)[nH]c2c1C(c1ccc(Cl)c(Cl)c1)OC(CCc1ccccc1)C2 (configuration not stated) | 59 | nt | i | nt | nt | nt
CC(C)C[C@H]1CNC(=S)N1C[C@H]1CCCN1C[C@H](Cc1ccccc1)N1C[C@H](Cc2ccc(O)cc2)N(CCc2ccccc2)C1=S | i | nt | i | nt | nt | nt
CCc1ccc(S(=O)(=O)/N=C2\C=C(NS(=O)(=O)c3ccccc3)C(=O)c3ccccc32)cc1 | i | i | 70 | nt | i | i
Cc1nc2cc(NC(=O)c3ccco3)ccc2n1C | 51 | i | i | nt | i | i
COc1ccc(-n2ncc3c(N4CCC(C)CC4)ncnc32)cc1 | i | i | i | nt | i | i
O=C(NC(=O)c1ccccc1)Nc1ccc(-c2cnco2)cc1 | i | i | i | i | i | i
Cc1ccc(NC(=O)c2nsc(Cl)c2Cl)cc1 | i | 53.6 | i | i | i | 61.8
OC(c1ccc(F)c(F)c1)c1nc(-c2cccc(C(F)(F)F)c2)cs1 (configuration not stated) | i | nt | i | nt | nt | nt
CC(C)(C)OC(=O)NCCCCCNC(=O)c1[nH]cnc1C(=O)N[C@@H](Cc1ccccc1)C(=O)OC(C)(C)C | i | i | i | nt | i | i
Oc1c(N=Nc2nn[nH]n2)ccc2ccccc12 | i | nt | 54.6 | nt | nt | nt
SMILES | TRAIL sens C8 | SENP6 inh | SENP8 block-1 | PPC-1+TRAIL kill | SENP8 block-2 | SENP7 block
CCN(Cc1ccccc1)C(=O)CCS(=O)(=O)c1cc2c(cc1Cl)NC(=O)CO2 | i | i | i | nt | i | i
Cc1ccc(NC(=O)c2ccc(CSc3nnnn3C)cc2)cc1 | 57.7 | i | i | i | i | i
Cn1cccc1C(=O)NC1CCCCCC1 | i | i | i | nt | i | i
CC(=O)Nc1ccc(N/C=C/C(=O)c2ccco2)cc1 | i | i | i | i | i | i
Cc1cccc(NC(=O)/C=C/c2ccc(Cl)cc2)n1 | 69 | 84 | i | i | 68 | 86
O=C(N/N=C/c1ccccc1F)c1cc2c(ccc3ccccc32)o1 | i | i | i | nt | i | i
Cc1cccc(C(=O)O/N=C(\N)c2cccc([N+](=O)[O-])c2)c1 | i | i | i | i | i | i
